IL1B secr inh: qHTS for Inhibitors of Inflammasome Signaling: IL-1-beta AlphaLISA Primary Screen | activity change, % at 57.5 µM | THP-1 LPS/ATP IL-1B secretion, AlphaLISA, 16 h; hits give low values | AID 743279, 2014 | actives 4.7% (n = 360,000); in the data active = activity change below about -50%; inconclusive = mostly about -30% to -49%
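Secreted IL-1B measured by AlphaLISA bead assay after 16 h compound exposure of THP-1 cells; compounds (final up to 57.5 uM) added 1 h before LPS (250 ng/mL) and ATP (1.25 mM) stimulation; lower signal means less secretion.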
DT40 TDP1 CPT: qHTS for Inhibitors of human tyrosyl-DNA phosphodiesterase 1 (TDP1): qHTS in cells in presence of CPT; chicken DT40 Tdp1-/-;hTDP1 cells + 20 nM CPT, ATP luminescence, 48 h; Potency, µM (top dose mostly 46.2 µM), for inactives: top-dose activity change, negative = growth inhibition, hits mostly inhibitors; actives 12% (n = 420,000); AID 686979, 2013; also: potency is read from the fitted curve at half-maximal effect; nearly all actives have a fitted effect of over 55% in size
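Chicken DT40 Tdp1-/- cells stably complemented with human TDP1 were seeded at 400 cells/well in medium containing 20 nM camptothecin, exposed to pin-transferred compounds, and grown at 37 °C for at least 48 hr. Viability was read as ATP luminescence.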
HT1080NT lethal: qHTS for induction of synthetic lethality in tumor cells producing 2HG: qHTS for the HT-1080-NT fibrosarcoma cell line; actives 1.6% (n = 360,000); AID 686970, 2013; HT-1080-NT fibrosarcoma viability, CellTiter-Glo ATP luminescence, 48 h; Potency, µM (highest dose often 46.1 µM), for inactives: at the top dose activity, negative = less viability, usual class: cytotoxic;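 also: NT is the 2HG producing partner of a matched IDH1 knockdown line; potency is read from the fitted curve at half-maximal effect; 0% = DMSO-treated cells and -100% = media-only wells without cells; nearly all actives have a fitted effect of over 55% in size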
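Viability of the 2HG-overproducing fibrosarcoma line after 48 hours of compound exposure at 37 degrees C was determined by luminescence with CellTiter-Glo, and concentration-effect curves were then fitted and categorized.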
ELG1 repair inh: qHTS screen for small molecules that inhibit ELG1-dependent DNA repair in human embryonic kidney (HEK293T) cells expressing luciferase-tagged ELG1 | HEK293T ELG1-luciferase reporter, luminescence, 16 h; DNA damage induced by 5-fluorouridine | actives 2.3% (n = 330,000) | AID 504467, 2011 | Potency, µM (series often up to 46.1 µM), without a hit: at the highest dose activity change, negative = inhibition, actives largely listed as inhibitors; also: potency is read from the fitted curve at half-maximal effect; nearly all actives have a fitted effect of over 55% in size
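Luminescence from the luciferase reporter, measured 30 min after ONE-Glo reagent at room temperature, was the read-out. Beforehand, 2,000 cells per well were exposed for 16 hr at 37 °C to 5-fluorouridine together with compound or vehicle.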
HT1080 IDH1KD tx: qHTS for induction of synthetic lethality in tumor cells producing 2HG: qHTS for the HT-1080-IDH1KD cell line | HT-1080 IDH1 knockdown viability, ATP luminescence, 48 h | Potency, µM (highest dose often 46.1 µM), without a hit: at the highest dose activity, negative = toxicity, hits mostly cytotoxic | actives 2% (n = 360,000) | AID 686971, 2013;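 also: potency is read from the fitted curve at half-maximal effect; 0% = DMSO wells and -100% = cell-free medium wells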
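After a 2 h attachment period, IDH1KD HT-1080 cells took pin-transferred compound for 48 h at 37 °C; ATP-based luminescence after 10 min room-temperature reagent incubation reported viability.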
DT40 TDP1 no CPT: qHTS for Inhibitors of human tyrosyl-DNA phosphodiesterase 1 (TDP1): qHTS in cells in absence of CPT; DT40 Tdp1-/- hTDP1 cells, no CPT, ATP luminescence, 48 h; Potency, µM (doses to about 46.2 µM), without a hit: at the highest dose activity change, negative = growth inhibition, usual class: inhibitors; actives 15% (n = 420,000); also: potency is read from the fitted curve at half-maximal effect; nearly all actives have a fitted effect of over 55% in size
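No-CPT arm: Tdp1-/-;hTDP1 DT40 cells (400/well) plus compounds, incubated ≥48 hr at 37 °C. Readout CellTiter-Glo luminescence.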
Active calls of the source: *; ? = inconclusive; · = not tested or not shown; [ ] = another dose, or the depositor's remark. The list is not random: actives were taken first. Their share in the collection is about 19%. Unless noted, calls follow the shape of the dose curve; as a rule, active = well fitted curve in the direction sought with a large enough effect; inconclusive = small, poorly fitted or top-dose-only effect, or another doubt; inactive = no such curve, though single readings can be large; an effect the other way counts as inactive or inconclusive. Unless noted, % is scaled to controls: 0 for no effect and ±100 for the full control effect.

SMILES | IL1B secr inh | DT40 TDP1 CPT | HT1080NT lethal | ELG1 repair inh | HT1080 IDH1KD tx | DT40 TDP1 no CPT
Cc1cnc(-c2nc3ccccc3n2C(C)C(=O)Nc2c(C)cccc2C)cn1 (stereo unspecified) | 6 | ? | 17% | · | 13% | ?
Nc1c(C(=O)Nc2ccccc2)c2nc3ccccc3nc2n1-c1ccc(O)cc1 | 0 | 10µM* | ? | ? | ? | 2.1µM*
O=C(COc1ccc(Cl)cc1Cl)Nc1ccccn1 | -22 | -19% | -25%[9.24 µM] | ? | 10µM* | -6%
NNC(=O)/C(=C\c1ccco1)NC(=O)c1ccco1 | 97 | 1% | 15µM* | ? | ? | 4%
Cc1ccc(S(=O)(=O)N(C)c2ccc(C(=O)NCCc3ccccc3)cc2)cc1 | -1 | ? | -5% | ? | -10% | ?
CCOc1ccc(CSC2=NCCN2)cc1[N+](=O)[O-] | -61* | ? | -29% | -7% | ? | 16µM*
Cn1c(NCc2ccccc2F)nc2cc(-c3cccc(Cl)c3)sc2c1=O | -1 | 15µM* | 30% | · | -1% | 21µM*
COc1ccccc1C1CCN(c2cc(O)ccc2[N+](=O)[O-])CC1 | -6 | -21% | ? | 12µM* | ? | ?
NCC1OC(n2cnc3c(=O)[nH]c(N)nc32)C(O)C1O (stereo unspecified) | · | -23% | · | · | · | -5%
COCCC(=O)N1CCOCC1c1cc(C(=O)NCc2ccccc2)no1 (stereo unspecified) | 35 | -6% | ? | · | 16% | -2%
Cc1cccc(N2CC(C(=O)Nc3cccc(S(=O)(=O)N4CCCCC4)c3)CC2=O)c1C (stereo unspecified) | -51* | 18µM* | -22%[9.24 µM] | ? | -14% | ?
Cc1cc(N2CCN(c3nc(-c4ccccc4)cs3)CC2)c2ccccc2n1 | ? | 23µM* | 8% | ? | 1% | 21µM*
CCOc1ccc(NC(=O)c2c(NC(=O)CNCCN3CCOCC3)sc3c2CCC3)cc1 | -11 | ? | -4% | ? | -23% | 15µM*
COc1cccc(NS(=O)(=O)c2ccc3c(c2)[C@H]2C=CC[C@H]2[C@@H](c2ccccc2Cl)N3)c1 | · | 8.2µM* | · | · | · | 4.6µM*
COc1ccc(NC(=O)CCCC(=O)c2ccccc2)c(OC)c1 | 7 | 5% | 17% | ? | -1% | -21%
O=C1[C@@H](Oc2ccccc2)[C@@H](c2ccncc2)N1c1ccncc1 | -13 | -24% | -1% | ? | -1% | ?
Cc1ccc(S(=O)(=O)N2CCN(Cc3nc4ccc(C)cc4o3)CC2)cc1 | · | -26% | · | · | · | ?
COc1ccc(-c2cn3c(n2)sc2cc(C(=O)Nc4c(C)cccc4C)ccc23)cc1 | · | 13µM* | · | · | · | 9.2µM*
Oc1ccccc1-c1ccn[nH]1 | -3 | -20% | 16% | ? | 8% | -17%
Cc1cc(C)c2c(NC(=S)NC(=O)c3ccccc3)nn(C)c2n1 | 0 | 1% | 24% | -18% | 4% | -8%
COc1cc(NCC(=O)Nc2cccc(S(=O)(=O)N3CCCCC3)c2)cc(OC)c1OC | -26 | -18% | -3% | -8% | 0% | -1%
COc1ccc(C(=O)N(C)Cc2ccc(C)o2)cc1OC1CCN(C(C)C)CC1 | -4 | -29% | -4% | 13% | -4% | -21%
Cc1cc(Br)ccc1NC(=O)CN1C(=O)C2CC=CCC2C1=O (stereo unspecified) | -18 | -19% | 1% | -7% | -4% | ?
O=S(=O)(Nc1nc2ccccc2nc1NCC1CCCO1)c1ccccc1 (stereo unspecified) | 16 | -6% | -1% | 3% | 13% | -14%
COc1ccc(OC)c(CCNC(=O)C(C)n2c(C)c3cnn(-c4ccccc4)c(=O)c3c2C)c1 (stereo unspecified) | · | 21µM* | · | · | · | ?
SMILES | IL1B secr inh | DT40 TDP1 CPT | HT1080NT lethal | ELG1 repair inh | HT1080 IDH1KD tx | DT40 TDP1 no CPT
COc1ccccc1-c1ccc2c(c1)C(C)(Cc1ccccc1C#N)C(=O)N2 (stereo unspecified) | -28 | 21µM* | -27% | · | -17% | ?
Cc1ccc2[nH]c(C)c(CC(=O)NCc3ccccc3)c2c1 | -4 | 0% | -7% | -26% | -18% | ?
CC(=O)N1C[C@H]2CON(C)[C@H]2C[C@H]1c1ccccc1 | 0 | 0% | ? | · | 8% | 4%
COc1ccc(-n2nc(C(=O)NCC(=O)N3CCN(c4ccccn4)CC3)c3ccccc3c2=O)cc1Cl | 7 | 12µM* | 13% | -10% | -2% | 12µM*
O=C(Nc1ccccc1-c1ccccc1)C12CC3CC(CC(C3)C1)C2 | -11 | ? | -20% | ? | ? | 15µM*
COC(=O)[C@@H]1CC[C@H](C)[C@@H](c2ccc(C)cc2)N1C(=O)c1ccc(/C=N/O[C@@H](C)c2cn([C@H](CO)Cc3ccccc3)nn2)cc1 | · | · | · | 15µM* | · | ·
CCOC(=O)C(Cc1ccccc1)C(=O)NCc1ccccc1 (stereo unspecified) | -11 | -2% | -4% | -6% | -1% | -4%
O=C(N/N=C/c1ccc(O)cc1O)c1ccncc1 | 176 | 8.2µM* | ? | ? | 7.3µM* | 4.6µM*
O=c1c2cn(Cc3ccccc3)c3ccccc3c-2nn1Cc1ccc(F)cc1Cl | 2 | -7% | 3% | 16% | 14% | -8%
Cc1cccc(N2CCN(C(=O)c3noc4c3CCCCC4)CC2)c1C | · | ? | · | · | · | -51%
Oc1cccc(C(Nc2nccs2)c2ccc3cccnc3c2O)c1 (stereo unspecified) | -107* | 3.7µM* | 29µM* | ? | 18µM* | 4.6µM*
CCC(Sc1nc(-c2ccc(F)cc2)nc2c1Cc1c(CO)cnc(C)c1O2)C(=O)Nc1ccc(F)cc1 (stereo unspecified) | · | 11% | · | · | · | 6%
CC(C)NC(=O)C1(C)CCN1C(=O)c1ccccc1Oc1ccccc1 (stereo unspecified) | 0 | ? | 9% | · | 0% | -22%
CSc1nccc(-c2nn(-c3ccc(C)cc3)ccc2=O)n1 | 146 | 7.3µM* | ? | ? | 8.2µM* | 5.8µM*
Oc1ccc(Cl)cc1/C=N/c1nccs1 | 13 | 13µM* | -7% | -8% | ? | 11µM*
O=C(Nc1ncc(S(=O)(=O)c2ccc([N+](=O)[O-])cc2)s1)c1cccnc1 | ? | 5.8µM* | ? | -3% | 23µM* | 18µM*
COc1ccc(NC(=O)C[C@H]2C(=O)N(Cc3ccccc3)C[C@@H]2c2ccc(OC)cc2)cc1 | 5 | -5% | 1% | · | 6% | 6%

Assay outcomes as filed in PubChem.
